Calls of active or inactive are those of the source. No stated cut-off is given here; in the data, active means parasite load remaining mostly below about 12% (no sharp cut-off); inactive means mostly above about 10%.
Assay: liver-stage malaria parasite growth inhibition, primary screen, cell-based, HepG2, luciferase luminescence, HepG2 viability (AID 624349);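 further: 100% = mean of DMSO negative control wells on the same plate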
Settings: P. berghei liver stage in HepG2, luciferase luminescence, concentration not given here; parasite load remaining: stronger effect = lower value; viability: measured here: HepG2 viability without parasites

**Q.** Which viability does the source give for CC(C)CC(=O)NC(C(=O)N[C@H](C(=O)NC(CC(C)C)[C@@H](O)CC(=O)N[C@@H](C)C(=O)NC(CC(C)C)[C@@H](O)CC(=O)O)C(C)C)C(C)C (stereo not given in full) here?
**A.** The viability was 80.5%.

**Q.** And the parasite load remaining?
**A.** The parasite load remaining was 67.7% (inactive).

**Q.** Which viability does the source give for CC[C@@H]1OC(=O)[C@H](C)[C@H](O[C@H]2C[C@@](C)(OC)[C@@H](O)[C@H](C)O2)[C@@H](C)[C@@H](O[C@@H]2O[C@H](C)C[C@H](N(C)C)[C@H]2O)C(C)(O)C[C@@H](C)[C@@H]2NC(COCCOC)OC([C@H]2C)[C@]1(C)O (stereo not given in full) here?
**A.** Its viability is 77.5%.

**Q.** What about the parasite load remaining of the same compound?
**A.** Its parasite load remaining is 84.5% (inactive).

**Q.** What does the source list for CN(C)CC/C=C1/c2ccccc2CSc2ccccc21?
**A.** parasite load remaining: 68.1% (inactive); viability: 76.6%

**Q.** What does the source list for C[C@H]1[C@H](C)CC[C@]2(C(=O)O)CC[C@]3(C)C(=CCC4[C@@]5(C)CC[C@H](O)C(C)(C)[C@@H]5CC[C@]43C)[C@H]12 (stereo not given in full)?
**A.** parasite load remaining: 107% (inactive); viability: 92.7%

**Q.** Which parasite load remaining does the source give for O=C1O[C@H](C(O)CO)[C@H](O)C1O (stereo not given in full) here?
**A.** The parasite load remaining was 68.2% (inactive).

**Q.** And the viability?
**A.** Its viability is 76.1%.

**Q.** What does the source list for C1CCN2C[C@H]3C[C@@H](CN4CCCC[C@@H]34)[C@H]2C1?
**A.** viability: 72.2%; parasite load remaining: 73.9% (inactive)

**Q.** For CS(=O)(=O)c1ccc(-c2nc(-c3ccc(F)cc3)c(-c3ccncc3)[nH]2)cc1, which parasite load remaining is on record?
**A.** Its parasite load remaining is 28.7% (inactive).

**Q.** What about the viability of the same compound?
**A.** Its viability is 88.5%.

**Q.** For CCCCc1c(-c2ccc(O)cc2)[nH]c2nccnc12, which viability is on record?
**A.** Its viability is 112%.

**Q.** What about the parasite load remaining of the same compound?
**A.** The parasite load remaining was 46.4% (inactive).

**Q.** Which viability does the source give for N#CCCc1ccc2c(c1)-c1[nH]c3ccc([N+](=O)[O-])cc3c1CC(=O)N2 here?
**A.** The viability was 120%.

**Q.** What about the parasite load remaining of the same compound?
**A.** Its parasite load remaining is 64.4% (inactive).

**Q.** With Cc1c(C)c2c(c(C)c1O)CC[C@](C)(CCC[C@@H](C)CCC[C@@H](C)CCCC(C)C)O2 as the compound, how does the viability read?
**A.** Its viability is 78.5%.

**Q.** What about the parasite load remaining of the same compound?
**A.** The parasite load remaining was 52.8% (inactive).

**Q.** Which results are given for Nc1nc2ncc(CNc3ccc(C(=O)N[C@H](CCC(=O)O)C(=O)O)cc3)nc2c(=O)[nH]1?
**A.** parasite load remaining: 51.4% (inactive); viability: 76.8%

**Q.** For CC(C)(CO)[C@H](O)C(=O)NCCC(=O)O, which parasite load remaining is on record?
**A.** Its parasite load remaining is 85.1% (inactive).

**Q.** What about the viability of the same compound?
**A.** The viability was 77.3%.

**Q.** With COC1CC(O[C@@H]2[C@H](C)[C@H](OC3OC(C)CC(N(C)C)C3OC(C)=O)[C@H](C)CC3(CO3)C(=O)[C@@H](C)C(OC(C)=O)[C@H](C)[C@H](C)OC(=O)[C@@H]2C)OC(C)C1OC(C)=O (stereo not given in full) as the compound, how does the parasite load remaining read?
**A.** Its parasite load remaining is 86.6% (inactive).

**Q.** And the viability?
**A.** Its viability is 90.9%.

**Q.** With Cc1cc2ncc(-c3ccccc3)nc2cc1C as the compound, how does the viability read?
**A.** Its viability is 74.4%.

**Q.** What about the parasite load remaining of the same compound?
**A.** Its parasite load remaining is 40.3% (inactive).

**Q.** What does the source list for CC(C)(O/N=C(/C(=O)N[C@@H]1C(=O)N2C(C(=O)[O-])=C(C[n+]3ccccc3)CS[C@H]12)c1csc(N)n1)C(=O)O?
**A.** parasite load remaining: 88.2% (inactive); viability: 82.6%

**Q.** Which viability does the source give for C=C1CC[C@@H](O)C/C1=C/C=C1\CCC[C@]2(C)[C@@H]([C@H](C)CCCC(C)C)CC[C@@H]12 here?
**A.** Its viability is 76%.

**Q.** What about the parasite load remaining of the same compound?
**A.** Its parasite load remaining is 79.3% (inactive).

**Q.** For CC(=O)NC(CC(=O)O)C(=O)O (stereo not given), which viability is on record?
**A.** Its viability is 77%.

**Q.** What about the parasite load remaining of the same compound?
**A.** The parasite load remaining was 89% (inactive).

**Q.** Which parasite load remaining does the source give for CCOC(=O)Oc1c(OC)cc(C(=O)OC2CC3CN4CCc5c([nH]c6cc(OC)ccc56)C4CC3C(C(=O)OC)C2OC)cc1OC (stereo not given) here?
**A.** Its parasite load remaining is 55.8% (inactive).

**Q.** And the viability?
**A.** The viability was 77.6%.

**Q.** For O=c1[nH]c(=O)n([C@H]2CC(O)[C@@H](CO)O2)cc1I (stereo not given in full), which parasite load remaining is on record?
**A.** The parasite load remaining was 130% (inactive).

**Q.** And the viability?
**A.** The viability was 96.5%.

**Q.** For COc1cc2ncnc(Nc3ccc(NC(=O)c4ccccc4)cc3)c2cc1OC, which viability is on record?
**A.** The viability was 100%.

**Q.** What about the parasite load remaining of the same compound?
**A.** Its parasite load remaining is 41.1% (inactive).

**Q.** With COC(=O)C1=CO[C@@H](C)[C@@H]2CN3CCc4c([nH]c5ccccc45)C3C[C@H]12 (stereo not given in full) as the compound, how does the parasite load remaining read?
**A.** Its parasite load remaining is 62.4% (inactive).

**Q.** What about the viability of the same compound?
**A.** Its viability is 77.2%.

**Q.** What does the source list for CC[C@H]1CN2CCc3cc(OC)c(OC)cc3[C@@H]2C[C@@H]1CC1NCCc2cc(OC)c(OC)cc21 (stereo not given in full)?
**A.** viability: 61.4%; parasite load remaining: 2.62% (inactive)

**Q.** Which viability does the source give for CC1Cc2ccccc2N1NC(=O)c1ccc(Cl)c(S(N)=O)c1 (stereo not given) here?
**A.** The viability was 94.8%.

**Q.** What about the parasite load remaining of the same compound?
**A.** Its parasite load remaining is 50.9% (inactive).

**Q.** What does the source list for CN1CCC23c4ccccc4NC1C21CCN(C)C3Nc2ccccc21?
**A.** parasite load remaining: 79.4% (inactive); viability: 76.7%

**Q.** For C=CC1=C(C(=O)O)N2C(=O)[C@@H](NC(=O)/C(=N/OCC(=O)O)c3csc(N)n3)[C@H]2SC1 (stereo in doubt), which parasite load remaining is on record?
**A.** The parasite load remaining was 92.8% (inactive).

**Q.** What about the viability of the same compound?
**A.** The viability was 73.2%.

**Q.** What does the source list for CCOC(=O)[C@@H](CCc1ccccc1)NC(C)C(=O)N1CCC[C@@H]1C(=O)O (stereo not given in full)?
**A.** parasite load remaining: 94.8% (inactive); viability: 91.7%

**Q.** Which parasite load remaining does the source give for Nc1c2ccccc2nc2c(O)cccc12 here?
**A.** Its parasite load remaining is 80.8% (inactive).

**Q.** What about the viability of the same compound?
**A.** Its viability is 77.4%.

**Q.** For CN1[C@@H]2CC[C@H]1CC(OC(=O)[C@@H](CO)c1ccccc1)C2 (stereo not given in full), which viability is on record?
**A.** The viability was 89%.

**Q.** And the parasite load remaining?
**A.** The parasite load remaining was 111% (inactive).

**Q.** For O=C(N[C@H](CO)[C@@H](O)c1ccc([N+](=O)[O-])cc1)C(Cl)Cl, which viability is on record?
**A.** Its viability is 91.7%.

**Q.** What about the parasite load remaining of the same compound?
**A.** The parasite load remaining was 100% (inactive).

**Q.** With NCC1OC(COC[C@@H]2C(O)[C@H](OC3C(O)C(N)CC(N)C3OC3OC(CN)C(O)C(O)C3N)O[C@@H]2CO)C(N)C(O)C1O (stereo not given in full) as the compound, how does the viability read?
**A.** The viability was 89.7%.

**Q.** What about the parasite load remaining of the same compound?
**A.** Its parasite load remaining is 91.3% (inactive).

**Q.** Which parasite load remaining does the source give for CC(=O)O[C@H]1C(=O)[C@@]2(C)[C@H](O)C[C@@H]3OC[C@]3(OC(C)=O)[C@@H]2[C@@H](OC(=O)c2ccccc2)[C@@]2(O)C[C@@H](OC(=O)[C@@H](O)[C@H](NC(=O)c3ccccc3)c3ccccc3)C(C)=C1C2(C)C here?
**A.** Its parasite load remaining is 172% (inactive).

**Q.** And the viability?
**A.** Its viability is 89.6%.

**Q.** Which results are given for C=C1CC[C@@H](O)C/C1=C/C=C1\CCC[C@]2(C)[C@@H]([C@H](C)/C=C/[C@@H](C)C(C)C)CC[C@@H]12?
**A.** viability: 88.3%; parasite load remaining: 66.4% (inactive)

**Q.** For CN=C(NC#N)NCCSCC1N=CN=C1C (stereo not given), which parasite load remaining is on record?
**A.** Its parasite load remaining is 100% (inactive).

**Q.** And the viability?
**A.** The viability was 88.8%.

**Q.** Which parasite load remaining does the source give for COc1cc(OC)c2c(c1Cl)O[C@]1(C2=O)C(OC)CC(=O)C[C@H]1C (stereo not given in full) here?
**A.** Its parasite load remaining is 83.9% (inactive).

**Q.** What about the viability of the same compound?
**A.** The viability was 93.9%.

**Q.** What does the source list for CCCCn1c2ccc(O)cc2c2c3c(c(-c4ccccc4Cl)cc21)C(=O)NC3=O?
**A.** parasite load remaining: 56.2% (inactive); viability: 74.7%

**Q.** With CC[C@H]1OC(=O)[C@H](C)[C@@H](O[C@H]2C[C@@](C)(OC)[C@@H](O)[C@H](C)O2)[C@H](C)[C@@H](O[C@H]2O[C@H](C)C[C@H](N(C)C)[C@H]2O)[C@](C)(O)C[C@@H](C)C(=O)[C@H](C)[C@@H](O)[C@]1(C)O as the compound, how does the parasite load remaining read?
**A.** The parasite load remaining was 97.5% (inactive).

**Q.** And the viability?
**A.** Its viability is 81.9%.

**Q.** Which results are given for CC(=O)NC1[C@@H](O)OC(CO)[C@@H](O)[C@H]1O[C@H](C)C(=O)O (stereo not given in full)?
**A.** parasite load remaining: 82.1% (inactive); viability: 76.2%

**Q.** What does the source list for CC[n+]1c(/C=C/N(C)c2ccccc2)n(-c2ccccc2)c2ccc(-c3nc4ccccc4s3)cc21?
**A.** viability: 152%; parasite load remaining: 33.2% (inactive)

**Q.** Which parasite load remaining does the source give for C[C@]12CCC(=O)C[C@H]1CC(=O)[C@@H]1[C@@H]2CC(=O)[C@]2(C)CCC[C@@H]12 (tested in a mixture with another compound) here?
**A.** Its parasite load remaining is 107% (inactive).

**Q.** And the viability?
**A.** The viability was 86.8%.

**Q.** Which results are given for CC(C)(CS)C(=O)N1CCC[C@@H]1C(=O)O?
**A.** parasite load remaining: 94.4% (inactive); viability: 94.8%
